Legend:
[1] = target: NR5A2 wild type;histone octamer (Homo sapiens;, UniProt O00482;C0HKE1;Q6ZWY9;P84244;P62806 1-541;2-130;2-126;2-136;2-103, |); test: SeEN-seq (EMSA of nucleosome library followed by sequencing); 0.8 uM human NR5A2; 20 mM Tris-HCl pH 7.5, 120 mM NaCl, 1 mM MgCl2, 10 uM ZnCl2, 1 mM DTT, 100 ug/ml BSA, room temperature, 30 min; 0.1 uM nucleosome library; high values mean tight binding
[2] = target: mouse Nr5a2 wild type;histone octamer (Mus musculus;, UniProt P45448;C0HKE1;Q6ZWY9;P84244;P62806 1-560;2-130;2-126;2-136;2-103, |); test: SeEN-seq (EMSA of nucleosome library followed by sequencing); 1.2 uM mouse Nr5a2; 20 mM Tris-HCl pH 7.5, 120 mM NaCl, 1 mM MgCl2, 10 uM ZnCl2, 1 mM DTT, 100 ug/ml BSA, room temperature, 30 min; 0.1 uM nucleosome library; high values mean tight binding

Binder	binding signal [1]	binding signal [2]
69 (nucleosome, reconstituted with mouse histones H2A, H2B, H3.3 and H4) DNA 1: ATCCTGGAGAATCCCGGTGCCGAGGCCGCTCAATTGGTCGTAGACAGCTCTAGCACCGCTTAAACGCACGTTCAAGGCCACCCCCGCGTTTTAACCGCCAAGGGGATTACTCCCTAGTCTCCAGGCACGTGTCAGATATATACATCCTGTGAT DNA 2: ATCACAGGATGTATATATCTGACACGTGCCTGGAGACTAGGGAGTAATCCCCTTGGCGGTTAAAACGCGGGGGTGGCCTTGAACGTGCGTTTAAGCGGTGCTAGAGCTGTCTACGACCAATTGAGCGGCCTCGGCACCGGGATTCTCCAGGAT	0.77 log2 enrichment (bound/unbound, relative to Widom 601)	0.872 log2 enrichment (bound/unbound, relative to Widom 601)
70 (nucleosome, reconstituted with mouse histones H2A, H2B, H3.3 and H4) DNA 1: ATCCTGGAGAATCCCGGTGCCGAGGCCGCTCAATTGGTCGTAGACAGCTCTAGCACCGCTTAAACGCACGTATCAAGGCCACCCCGCGTTTTAACCGCCAAGGGGATTACTCCCTAGTCTCCAGGCACGTGTCAGATATATACATCCTGTGAT DNA 2: ATCACAGGATGTATATATCTGACACGTGCCTGGAGACTAGGGAGTAATCCCCTTGGCGGTTAAAACGCGGGGTGGCCTTGATACGTGCGTTTAAGCGGTGCTAGAGCTGTCTACGACCAATTGAGCGGCCTCGGCACCGGGATTCTCCAGGAT	1.27 log2 enrichment (bound/unbound, relative to Widom 601)	1.51 log2 enrichment (bound/unbound, relative to Widom 601)
9 (nucleosome, reconstituted with mouse histones H2A, H2B, H3.3 and H4) DNA 1: ATCCTGGAGAATCAAGGCCACGAGGCCGCTCAATTGGTCGTAGACAGCTCTAGCACCGCTTAAACGCACGTACGCGCTGTCCCCCGCGTTTTAACCGCCAAGGGGATTACTCCCTAGTCTCCAGGCACGTGTCAGATATATACATCCTGTGAT DNA 2: ATCACAGGATGTATATATCTGACACGTGCCTGGAGACTAGGGAGTAATCCCCTTGGCGGTTAAAACGCGGGGGACAGCGCGTACGTGCGTTTAAGCGGTGCTAGAGCTGTCTACGACCAATTGAGCGGCCTCGTGGCCTTGATTCTCCAGGAT	3.63 log2 enrichment (bound/unbound, relative to Widom 601)	3.37 log2 enrichment (bound/unbound, relative to Widom 601)
67 (nucleosome, reconstituted with mouse histones H2A, H2B, H3.3 and H4) DNA 1: ATCCTGGAGAATCCCGGTGCCGAGGCCGCTCAATTGGTCGTAGACAGCTCTAGCACCGCTTAAACGCACTCAAGGCCAGTCCCCCGCGTTTTAACCGCCAAGGGGATTACTCCCTAGTCTCCAGGCACGTGTCAGATATATACATCCTGTGAT DNA 2: ATCACAGGATGTATATATCTGACACGTGCCTGGAGACTAGGGAGTAATCCCCTTGGCGGTTAAAACGCGGGGGACTGGCCTTGAGTGCGTTTAAGCGGTGCTAGAGCTGTCTACGACCAATTGAGCGGCCTCGGCACCGGGATTCTCCAGGAT	0.806 log2 enrichment (bound/unbound, relative to Widom 601)	0.96 log2 enrichment (bound/unbound, relative to Widom 601)
71 (nucleosome, reconstituted with mouse histones H2A, H2B, H3.3 and H4) DNA 1: ATCCTGGAGAATCCCGGTGCCGAGGCCGCTCAATTGGTCGTAGACAGCTCTAGCACCGCTTAAACGCACGTACTCAAGGCCACCCGCGTTTTAACCGCCAAGGGGATTACTCCCTAGTCTCCAGGCACGTGTCAGATATATACATCCTGTGAT DNA 2: ATCACAGGATGTATATATCTGACACGTGCCTGGAGACTAGGGAGTAATCCCCTTGGCGGTTAAAACGCGGGTGGCCTTGAGTACGTGCGTTTAAGCGGTGCTAGAGCTGTCTACGACCAATTGAGCGGCCTCGGCACCGGGATTCTCCAGGAT	1.13 log2 enrichment (bound/unbound, relative to Widom 601)	1.45 log2 enrichment (bound/unbound, relative to Widom 601)
68 (nucleosome, reconstituted with mouse histones H2A, H2B, H3.3 and H4) DNA 1: ATCCTGGAGAATCCCGGTGCCGAGGCCGCTCAATTGGTCGTAGACAGCTCTAGCACCGCTTAAACGCACGTCAAGGCCATCCCCCGCGTTTTAACCGCCAAGGGGATTACTCCCTAGTCTCCAGGCACGTGTCAGATATATACATCCTGTGAT DNA 2: ATCACAGGATGTATATATCTGACACGTGCCTGGAGACTAGGGAGTAATCCCCTTGGCGGTTAAAACGCGGGGGATGGCCTTGACGTGCGTTTAAGCGGTGCTAGAGCTGTCTACGACCAATTGAGCGGCCTCGGCACCGGGATTCTCCAGGAT	0.625 log2 enrichment (bound/unbound, relative to Widom 601)	0.543 log2 enrichment (bound/unbound, relative to Widom 601)
72 (nucleosome, reconstituted with mouse histones H2A, H2B, H3.3 and H4) DNA 1: ATCCTGGAGAATCCCGGTGCCGAGGCCGCTCAATTGGTCGTAGACAGCTCTAGCACCGCTTAAACGCACGTACGTCAAGGCCACCGCGTTTTAACCGCCAAGGGGATTACTCCCTAGTCTCCAGGCACGTGTCAGATATATACATCCTGTGAT DNA 2: ATCACAGGATGTATATATCTGACACGTGCCTGGAGACTAGGGAGTAATCCCCTTGGCGGTTAAAACGCGGTGGCCTTGACGTACGTGCGTTTAAGCGGTGCTAGAGCTGTCTACGACCAATTGAGCGGCCTCGGCACCGGGATTCTCCAGGAT	1 log2 enrichment (bound/unbound, relative to Widom 601)	1.27 log2 enrichment (bound/unbound, relative to Widom 601)
73 (nucleosome, reconstituted with mouse histones H2A, H2B, H3.3 and H4) DNA 1: ATCCTGGAGAATCCCGGTGCCGAGGCCGCTCAATTGGTCGTAGACAGCTCTAGCACCGCTTAAACGCACGTACGCTCAAGGCCACGCGTTTTAACCGCCAAGGGGATTACTCCCTAGTCTCCAGGCACGTGTCAGATATATACATCCTGTGAT DNA 2: ATCACAGGATGTATATATCTGACACGTGCCTGGAGACTAGGGAGTAATCCCCTTGGCGGTTAAAACGCGTGGCCTTGAGCGTACGTGCGTTTAAGCGGTGCTAGAGCTGTCTACGACCAATTGAGCGGCCTCGGCACCGGGATTCTCCAGGAT	1.28 log2 enrichment (bound/unbound, relative to Widom 601)	1.51 log2 enrichment (bound/unbound, relative to Widom 601)

— publication PMC11102866, “Nucleosome-bound NR5A2 structure reveals pioneer factor mechanism by DNA minor groove anchor competition”
